# Compound activity deposited in PubChem by National Center for Advancing Translational Sciences (NCATS).
# JMJD2A Tudor – inhibitors of human JMJD2A Tudor domain; O75164; AlphaScreen JMJD2A-Tudor / H3K4me3 peptide binding; Potency, µM (doses to about 114 µM), hits mostly inhibitors; actives 4.4% (n = 390,000); further: nearly all actives have a fitted effect of over 50% in size
# HP1b chromo inh – HP1-beta chromodomain-methylated histone interaction inhibition; P83916; AlphaScreen HP1-beta / biotin-H3K9me3 peptide binding; AID 540317; actives 0.56% (n = 390,000); Potency, µM (titrated, usually from 114 µM), most hits filed as inhibitors; further: nearly all actives have a fitted effect of over 70% in size
#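 Compound inhibition of the preformed complex between 50 nM HP1-beta and 50 nM biotinylated H3K9me3 peptide was read by AlphaScreen. Buffer was PBS pH 7.4 with 0.01% Tween-20. Incubations ran 30 min at room temperature, with 10 ug/mL donor/acceptor beads.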
# PI5P4K alpha inh – inhibitors of human PI5P4K alpha | PI5P4Kalpha enzyme, ADP-Glo luminescence, 60 min; stronger effect = lower value | max response, % | actives 1.2% (n = 330,000); active means max response of -50% or lower; inconclusive means between -30% and -50%; inactive means -30% or higher; further: value at the top dose of about 77 µM
#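 Quantitative HTS of the MLSMR library against PI5P4Kalpha with substrate. ATP added last at 5 microM final; room temperature, 60 minutes. Remaining ATP depleted, ADP converted and read as luminescence.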
# G9a inh – G9a (human) methyltransferase inhibition; Q96KQ7; G9a H3K9 monomethylation, AlphaScreen, 2 h; Potency, µM (highest dose often 102 µM), usual class: inhibitors; actives 8.8% (n = 350,000); AID 504332; further: nearly all actives have a fitted effect of over 75% in size
#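 Methyltransferase reactions run at room temperature for 2 h (20 nM enzyme, 500 nM biotin-H3K9 peptide, 20 uM SAM) after a 15 min compound preincubation; product detected by AlphaScreen beads and anti-H3K9me1 antibody.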
# PLK1 PBD inh – inhibitors of human PLK1 polo-box domain binding; P53350; Plk1 PBD binding of FITC phosphopeptide, fluorescence polarization; Potency, µM, actives largely listed as inhibitors; actives 2.8% (n = 360,000); further: series mostly up to about 57 µM; nearly all actives have a fitted effect of over 65% in size
# Target sequence (P53350 whole entry, looked up, the tested form may be a part): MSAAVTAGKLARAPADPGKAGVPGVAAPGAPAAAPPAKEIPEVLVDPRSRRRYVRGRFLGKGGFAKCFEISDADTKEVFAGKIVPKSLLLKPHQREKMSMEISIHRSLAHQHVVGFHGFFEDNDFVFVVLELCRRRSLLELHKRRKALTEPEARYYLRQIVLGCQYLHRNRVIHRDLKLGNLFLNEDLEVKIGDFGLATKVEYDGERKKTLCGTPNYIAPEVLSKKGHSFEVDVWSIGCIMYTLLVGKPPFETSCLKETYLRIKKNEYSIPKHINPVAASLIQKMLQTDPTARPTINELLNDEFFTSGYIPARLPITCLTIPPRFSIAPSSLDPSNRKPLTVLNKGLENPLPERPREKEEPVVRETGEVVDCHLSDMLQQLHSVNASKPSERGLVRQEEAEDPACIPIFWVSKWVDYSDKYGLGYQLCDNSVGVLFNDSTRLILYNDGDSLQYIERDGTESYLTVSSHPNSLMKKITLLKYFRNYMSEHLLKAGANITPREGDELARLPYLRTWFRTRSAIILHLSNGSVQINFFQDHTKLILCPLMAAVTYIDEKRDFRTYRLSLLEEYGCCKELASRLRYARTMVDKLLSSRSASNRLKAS
# BAZ2B block – blocks human BAZ2B; AlphaScreen BAZ2B-H3K14Ac peptide displacement; Potency, µM (highest dose often 114 µM), actives largely listed as inhibitors; actives 4.4% (n = 360,000); further: nearly all actives have a fitted effect of over 60% in size
#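 AlphaScreen displacement of biotin-H3(5-23)K14Ac peptide (50 nM final) from BAZ2B (50 nM final) in PBS pH 7.4, 0.01% Tween-20; complex preformed 30 min RT, then compounds (top 110 uM) 30 min RT, beads 20 min dark.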
# A number is an active result; 0 = inactive; ? = inconclusive; - = no result given; [ ] = another dose, or the depositor's remark. An excerpt weighted towards active compounds, which were near 12% of everything screened. Unless noted, the call rests on the fitted dose curve; in most records, active means well fitted curve in the direction sought with a large enough effect; inconclusive means small, poorly fitted or top-dose-only effect, or another doubt; inactive means no such curve, though single readings can be large; an effect the other way counts as inactive or inconclusive.
SMILES,JMJD2A Tudor,HP1b chromo inh,PI5P4K alpha inh,G9a inh,PLK1 PBD inh,BAZ2B block
CCN(c1ccc(C)cc1C)S(=O)(=O)c1nnc(NC(=O)c2ccc(F)cc2)s1,0,0,-,0,-,0
N#CC(C#N)=C1C=CC=CN1/C(=C\c1ccco1)C(=O)c1ccc(Cl)cc1,?,0,0,?,12µM,?
COC(=O)[C@H](CCSC)NC(=O)c1cc2c(cn1)[nH]c1ccccc12,?,?,?,1.8µM,3µM,0
CC(C)(C)c1cc(/C=N/O)cc(C(C)(C)C)c1O,0,0,0,0,0,0
Cc1cc(C)n2cc(CSc3nnnn3-c3ccc(Cl)cc3)nc2n1,0,0,0,39.8µM,0,0
CCCC(=O)Nc1c(C(=O)OCC)[nH]c2ccccc12,0,0,0,0,0,0
CC/C(=N\Nc1ccc([N+](=O)[O-])cc1[N+](=O)[O-])c1ccc(O)cc1,0,0,0,0[12.7 µM],0,11µM
COc1ccc(NS(=O)(=O)c2cc(NC(=O)c3ccco3)ccc2N2CCCC2)cc1,0,0,0,40µM,0,0
Cc1ccc(S(=O)(=O)N2CCC(C(N)=O)CC2)cc1[N+](=O)[O-],0,0,0,-,0,0
Cc1ccccc1C(=O)Nc1ccc(O)c2c(=O)cc(-c3ccccc3Cl)oc12,0,0,0,0,0,0
Cc1ccc(CN2CCN(/N=C\c3cccc([N+](=O)[O-])c3)CC2)cc1,45µM,35µM,0,28µM,0,28µM
O=C(Nc1cc([N+](=O)[O-])ccc1Cl)C(Sc1ccccc1)c1ccccc1 (centres undefined),79.4µM,?,0,0,0,0
COC(c1ccccc1)c1nc2ccccc2[nH]c1=O (centres undefined),0,0,0,0[2.33 µM],0,0
C=CC(=O)Nc1cccc(N(C)c2ccnc(Nc3ccc(N4CCN(C)CC4)cc3)n2)c1,14µM,50µM,-65,-,0,-
CCOC(=O)CC(=O)CSc1n[nH]c(=O)[nH]c1=O,0,0,0,?,0,0
CCOC(=O)Cn1c(=O)n(CC2CCCO2)c2nc(-c3c(F)cccc3Cl)nc(C(N)=O)c21 (centres undefined),0,0,-,0,-,0
Cc1ccn(Cc2n[nH]c(=S)n2Cc2ccccc2)n1,8.91µM,0,0,3.16µM,0,0
CCOc1ccc(-n2c(=O)c3sc4ccccc4c3n(Cc3ccc(F)cc3)c2=O)cc1,0,0,-,0,-,0
Cn1nnnc1SCCNCc1cccc2ccccc12,0,0,-,50µM,0,0
O=C(CCN1CCCCC1)c1ccc2c(c1)OCCO2,0,0,-,8.9µM,?,0
CCOc1ccc(CN(C)C(=O)c2ccc(S(=O)(=O)N(C)c3ccccc3OC)cc2)cc1,0,0,0,0[12.7 µM],0,0
O=c1[nH]c2cnccc2n1-c1ccccc1,0,0,0,0,0,0
CNC(=O)COc1ccc(NC(=O)CCn2nc(-c3ccc(C)cc3)c3ccccc3c2=O)cc1,0,0,-,0,-,0
COc1ccc(NC(=S)Nc2cc(-c3ccccc3)[nH]n2)cc1Cl,56µM,?,-,?,21µM,?
CCOc1nc(NCCO)nc(Nc2cc(Cl)ccc2OC)n1,0,0,0,0,27µM,0
SMILES,JMJD2A Tudor,HP1b chromo inh,PI5P4K alpha inh,G9a inh,PLK1 PBD inh,BAZ2B block
CC(=O)NC(c1cc(Cl)c2ccccc2c1O)C(C)C (centres undefined),0,0,-,0[0.501 µM],-,0
CN1CCN(C2=C(Cl)C(=O)C(c3cnc(N4CCCCC4)s3)=C(Cl)C2=O)CC1,4.47µM,?,-89.0,0,3.77µM,0
O=C(CNC(=O)N1CC(=O)Nc2ccccc21)NCc1ccc(Cl)cc1,0,0,0,-,0,79µM
CC1CC(C)(C)NC(=S)N1CCC(=O)NCc1ccc(F)cc1 (centres undefined),0,0,0,39.8µM,0,0
CCN(CC)c1ccc(NC(=O)COc2ccccc2C)cc1S(=O)(=O)Nc1ccccc1OC,?,?,?,10µM,5.3µM,0
CCCc1nc2c(s1)CCc1onc(-c3ccc(OC)cc3)c1-2,0,?,0,-,27µM,-
CCC(=O)NC(c1cc(Cl)c2ccccc2c1O)C1CC1 (centres undefined),0,0,-,0[0.501 µM],-,0
CCc1nnc(NC(=O)[C@@H]2CCCN2C(=O)c2cccs2)s1,0,0,-,-,-,-
CN(C(=O)CSc1nnc(COc2ccccc2F)n1N)C1CCS(=O)(=O)C1 (centres undefined),0,0,0,20µM,0,0
CC[C@@H]1/C=C(\C)C[C@H](C)C[C@H](OC)[C@H]2O[C@@](O)(C(=O)C(=O)N3CCCC[C@H]3C(=O)O[C@H](/C(C)=C/[C@@H]3CC[C@H](Cl)[C@H](OC)C3)[C@H](C)[C@@H](O)CC1=O)[C@H](C)C[C@@H]2OC,-,-,-,0[12.7 µM],-,-
Nn1c(SCc2nc3ccccc3[nH]2)nnc1-c1ccccc1,0,0,0,0,0,0
CC(=O)Nc1ccc(NC(=O)C(C)OC(=O)CCC2CCCC2)cc1 (centres undefined),0,0,0,35.5µM,0,0
C=CCNc1nc2ccccc2nc1NS(=O)(=O)c1ccc(Br)cc1,0,0,0,0,0,0
Cn1cc(/C=C2\SC(=O)NC2=S)c2ccccc21,?,?,?,-,0,32µM
O=C(CCCn1c2ccccc2c(=O)c2ccccc21)Nc1cccc(Cl)c1,0,0,-,0,-,0
O=C(O)C1CSC2(c3ccc(F)cc3)CCC(=O)N12 (centres undefined),0,0,0,56µM,0,0
COc1ccc(CN(Cc2ccc(C(=O)O)cc2)C(=S)Nc2ccccc2C)cc1OC,0,0,0,45µM,0,0
CN1C(=O)Cc2cc([S+](=O)([O-])N3CCN([S+](=O)([O-])c4c(F)cccc4F)CC3)ccc21,0,-,-,-,-,-
COc1ccc(CN(Cc2cccn2C)C(=O)c2cc3cc(OC)ccc3[nH]2)cc1,?,0,0,50µM,0,?
Cc1ccc(-c2c(C(=O)Nc3ccc(F)c(F)c3)oc(=O)c3ccccc23)cc1,0,0,-,0,-,0
CCOc1cccc(C(=O)NC(=S)Nc2ccc(Cl)cc2C(=O)O)c1,?,?,-60,40µM,5.3µM,0
CCOC(=O)c1c(C)c(-c2ccccc2)n(CC(=O)NCCc2cccc(C)c2)c1C,0,0,-,0,-,0
COc1ccc(C2=C(Nc3ccc(C)c(C)c3)c3ccccc3C2=O)cc1,?,?,-,?,-,0
Cc1ccc(SCCCCN2CCOCC2)cc1,0,0,0,0,0,0
CC(C)C(=O)NC(c1ccco1)c1c(O)ccc2ccccc12 (centres undefined),?,0,-,32µM,0,0
Cc1cccc(NC(=O)CSc2nnc([C@H](C)NC(=O)OC(C)(C)C)o2)c1C,?,0,0,0,26.7µM,0
Cc1ccc(NC(=O)Cn2c(=O)c(C(F)(F)F)nc3ccccc32)c(C)c1,0,0,-,0,-,0
